Reference: PubChem BioAssay (NCI)
“And” between values parts separate entries of the source, which are not always exact repeats. Identical values can stand only once. About 83,000 compounds went through this panel and 20% of them were active in at least one assay; those are over-represented in the sample as a whole.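 Values shown are percent growth following 48 h exposure of cells in 96-well plates to a single concentration of compound; below 10 was considered active.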 Unmarked numbers belong to inactive results. The source made the active and inactive calls.

system: SK-MEL-5 melanoma; assay: NCI-60 one-dose screen, 48 h (100 = growth as untreated, 0 = no growth, -100 = all killed); conditions: 10 µM unless noted

Compound | growth
ClC(Cn1ncc2c(Nc3cccc(Br)c3)nc(SCCN3CCOCC3)nc21)c1ccc(Br)cc1 (centres undefined) | -89.9% (active)
COc1ccc(N=Nc2c(N)nn3c(N)c(C#N)c(-c4ccccc4)nc23)cc1 | 34.2%
Cc1cccc(-c2ccccc2Oc2ccc3nnc(Cl)n3n2)c1 | 98.5%
CCN1CCN(Cc2ccc(C(=O)Nc3cccc(Nc4ccc5c(OC)cccc5n4)c3)cc2C(F)(F)F)CC1 | -99.2% (active)
N#CCc1nnc(NC(=O)c2ccc(-n3c(=O)[nH]c4ccccc4c3=O)cc2)s1 | 102%
COc1cc(NC(=O)CSc2nnc(-c3ccc(-c4nc5ccc(Cl)cc5[nH]4)cc3)o2)cc(OC)c1OC | 5.22% (active)
c1n[nH]cc1-c1nc2ccc3cn[nH]c3c2c2c1CCCC2 | 81.7%
Cc1ccccc1NC(=O)c1cccc(NC(=O)CCl)c1 | 44.2%
COc1ccc(-c2cc(-c3cc(OC)c(OC)c(OC)c3)[nH]c(=O)c2C#N)cc1 | 64.9%
O=C(CSc1nc2c(c(=O)[nH]1)CCCC2)Nc1ccccc1C(=O)O | 99.3%
N/C(=N\c1nc2ccccc2s1)NC(=O)Nc1ccccc1[N+](=O)[O-] | -21.5% (active)
FC(F)(F)c1cc2c(Cl)ncnc2n1CCN1CCOCC1 | 88.2%
O=C(NNC(=O)c1ccc(OCc2nc3ccc(Cl)cc3[nH]2)cc1)Nc1ccc(Cl)c(Cl)c1 | 56.5%
Clc1ccc(-c2nc3c4c(-c5ccccc5)c(-c5ccccc5)n(Cc5ccccc5)c4ncn3n2)cc1 | -94.6% (active)
COc1c(B(O)O)cc(F)cc1-c1nc2c(F)cc3[nH]ncc3c2c2c1CCCC2 | 7.04% (active)
C/C(=N\Nc1ccc(C(=O)O)cc1)c1cnn(-c2cc(=O)[nH]c3ccc(C)cc23)c1C | 97.9%
O=C1Nc2cc(-c3ccc(NS(=O)(=O)c4ccc([N+](=O)[O-])cc4)cc3)ccc2/C1=C/c1ccc[nH]1 | 24.2%
COc1ccc(NC(=O)CSc2nnc(-c3ccc(-c4nc5ccc(Cl)cc5[nH]4)cc3)o2)cc1 | 7% (active)
COc1ccc2[nH]c(O)c(N=Nc3nc(-c4ccc(C#N)cc4)cs3)c2c1 | 53.7%
COc1ccc(-c2nc3ccc(-c4nnc(SCC(=O)Nc5ccc(/C(C)=N\O)cc5)o4)cc3[nH]2)cc1 | -75.7% (active)
CCCCCCCCCCCCCCCCCC(=O)Nc1ccc(OC)cc1 | 102%
CCN1C(=O)N(CC)C2NNC(Sc3c(C(=O)O)c4ccccc4n(CCC(C)C)c3=O)=NC21 (centres undefined) | 3.73% (active)
COc1ccc(/C=C/c2nc3ccccc3n3c(-c4cccc([N+](=O)[O-])c4)nnc23)cc1 | -95.4% (active)
COc1ccc(NC(=O)N/N=C/c2c[nH]c3ccccc23)cc1 | 20.5%
CCC(=O)c1cc(C(=O)OC)c2ccc3c4ccccc4ccc3n12 | 93.8%
Cc1oc(-c2ccccc2)nc1CN[C@@H]1C[C@@H]2C[C@H]([C@H]1C)C2(C)C | -94.1% (active)

system: UACC-62 melanoma; assay: as above; conditions: 10 µM unless noted

Compound | growth
C=CC(=O)N1CCN(c2ccc3nc4c(nc3c2C(F)(F)F)C(=O)c2ncccc2C4=O)CC1 | -60% (active)
O=C(N/N=C/c1ccc(-c2cccc([N+](=O)[O-])c2)s1)c1[nH]c2ccc(Br)cc2c1-c1ccccc1 | 70.5%
CCCCNc1ccc2c3c(cccc13)C(=O)N(NCC(O)COc1ccc3c(C)cc(=O)oc3c1)C2=O (centres undefined) | 69.2%
CC(=O)Nc1cccc(-n2c(COc3ccc(Br)cc3)nc3ccccc32)c1 | 71.9% and 91.9%
CC(=O)c1c2c(c3ccc4c5ccccc5ccc4n13)C(=O)c1ccccc1C2=O | 87%
CC1=NN(C2=NC(=O)C(CC(=O)Nc3ccccc3C(F)(F)F)S2)C(c2ccc(N(C)C)cc2)C1 (centres undefined) | 41.4%
Cc1ccc(C2CC(c3ccc(NC(=O)Nc4ccccc4)cc3)=NN2c2ccc(S(C)(=O)=O)cc2)cc1 (centres undefined) | -80.3% (active)
O=C(CSc1nc2sc3c(c2c(=O)n1-c1ccc(Cl)cc1)CCCC3)N/N=C/C=C/c1ccccc1 | -79.9% (active)
O=C(COc1ccc(/C=C2/C(=O)Nc3ccc(Cl)cc32)cc1)Nc1ccc(Br)cc1 | 0.1% (active)
CC(C)(C)OC(=O)N1CCC2(CC1)Oc1ccccc1[C@H]1CC(c3ccc(Br)cc3)=NN12 | 41.3%
N#Cc1c(-c2ccc(F)cc2)nc(SCc2ccc(F)cc2)nc1N1CCNCC1 | -91.6% (active)
Cc1ccc(/C=C/C(=O)c2ccc(S(=O)(=O)NCCNc3nc(N(C)C)nc(N4CCOCC4)n3)cc2)cc1 | 72.6%
ClC(Cn1ncc2c(Nc3cccc(Br)c3)nc(SCCN3CCOCC3)nc21)c1ccc(Br)cc1 (centres undefined) | -44.3% (active)
COc1ccc(N=Nc2c(N)nn3c(N)c(C#N)c(-c4ccccc4)nc23)cc1 | 36.3%
Cc1cccc(-c2ccccc2Oc2ccc3nnc(Cl)n3n2)c1 | 96.8%
CCN1CCN(Cc2ccc(C(=O)Nc3cccc(Nc4ccc5c(OC)cccc5n4)c3)cc2C(F)(F)F)CC1 | -95.1% (active)
N#CCc1nnc(NC(=O)c2ccc(-n3c(=O)[nH]c4ccccc4c3=O)cc2)s1 | 86.8%
COc1cc(NC(=O)CSc2nnc(-c3ccc(-c4nc5ccc(Cl)cc5[nH]4)cc3)o2)cc(OC)c1OC | 28.4%
c1n[nH]cc1-c1nc2ccc3cn[nH]c3c2c2c1CCCC2 | 81.4%

Compound | growth
Cc1ccccc1NC(=O)c1cccc(NC(=O)CCl)c1 | 24.4%
COc1ccc(-c2cc(-c3cc(OC)c(OC)c(OC)c3)[nH]c(=O)c2C#N)cc1 | 59.3%
O=C(CSc1nc2c(c(=O)[nH]1)CCCC2)Nc1ccccc1C(=O)O | 96.1%
N/C(=N\c1nc2ccccc2s1)NC(=O)Nc1ccccc1[N+](=O)[O-] | 12%
FC(F)(F)c1cc2c(Cl)ncnc2n1CCN1CCOCC1 | 64.7%
O=C(NNC(=O)c1ccc(OCc2nc3ccc(Cl)cc3[nH]2)cc1)Nc1ccc(Cl)c(Cl)c1 | 62.7%
Clc1ccc(-c2nc3c4c(-c5ccccc5)c(-c5ccccc5)n(Cc5ccccc5)c4ncn3n2)cc1 | 11.7%
COc1c(B(O)O)cc(F)cc1-c1nc2c(F)cc3[nH]ncc3c2c2c1CCCC2 | -7% (active)
C/C(=N\Nc1ccc(C(=O)O)cc1)c1cnn(-c2cc(=O)[nH]c3ccc(C)cc23)c1C | 91.5%
O=C1Nc2cc(-c3ccc(NS(=O)(=O)c4ccc([N+](=O)[O-])cc4)cc3)ccc2/C1=C/c1ccc[nH]1 | 0.956% (active)
COc1ccc(NC(=O)CSc2nnc(-c3ccc(-c4nc5ccc(Cl)cc5[nH]4)cc3)o2)cc1 | -32.6% (active)
COc1ccc2[nH]c(O)c(N=Nc3nc(-c4ccc(C#N)cc4)cs3)c2c1 | 72.7%
COc1ccc(-c2nc3ccc(-c4nnc(SCC(=O)Nc5ccc(/C(C)=N\O)cc5)o4)cc3[nH]2)cc1 | 14%
CCCCCCCCCCCCCCCCCC(=O)Nc1ccc(OC)cc1 | 97.5%
CCN1C(=O)N(CC)C2NNC(Sc3c(C(=O)O)c4ccccc4n(CCC(C)C)c3=O)=NC21 (centres undefined) | 17.9%
COc1ccc(/C=C/c2nc3ccccc3n3c(-c4cccc([N+](=O)[O-])c4)nnc23)cc1 | -83.1% (active)
COc1ccc(NC(=O)N/N=C/c2c[nH]c3ccccc23)cc1 | 25.5%
CCC(=O)c1cc(C(=O)OC)c2ccc3c4ccccc4ccc3n12 | 89.6%
Cc1oc(-c2ccccc2)nc1CN[C@@H]1C[C@@H]2C[C@H]([C@H]1C)C2(C)C | -32.6% (active)
